Source: PubChem
Shown are actives, neighbours in structure and some others; about 3% of the full set was active somewhere.
Sm TGR inh = S. mansoni TGR enzyme inhibition; 360,000 compounds, 3% hits; Q962Y6; AID 485364; Potency, µM (series often up to 114 µM), for the others: at the top dose activity change, negative = inhibition, most hits filed as inhibitors; purified TGR, DTNB reduction, TNB absorbance 405 nm; active = well fitted inhibition curve with a large enough effect; inconclusive = small, poorly fitted or top-dose-only effect; inactive = no such curve, though single readings can be large or run the other way; note: % is set by controls: 0 for no effect and ±100 for the full control effect; nearly all actives have a fitted effect of over 60% in size
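First, TGR (20 nM dispensed) and NADPH were mixed with compound. Second, a 15 min room-temperature incubation followed. Third, further NADPH and then DTNB were added to start the reaction. Finally, TNB absorbance was monitored kinetically.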
SARS PLP yeast = blocks SARS-CoV papain-like protease in a yeast assay; S. cerevisiae expressing SARS-CoV PLpro, growth rescue; Potency, µM (titrated, usually from 32.9 µM), for the others: at the top dose activity, positive = growth rescue, usual class: activators; 330,000 compounds, 0.19% hits; calls by dose curve; note: 0% is about no effect; nearly all actives have a fitted effect of over 55% in size
* = called active by the depositor; [ ] = another dose, or the depositor's remark. Potency is the fitted concentration of half-maximal effect.

COc1cc2c(cc1OC)CN(C(=O)Cc1ccccc1)CC2 was read as Sm TGR inh 0% and SARS PLP yeast 0%.
Screening O=C(NCCCN1CCCCCC1)c1cc2c(=O)oc3ccccc3c2s1 returned Sm TGR inh 50µM* and SARS PLP yeast 0%.
Screening O=C(CSCc1cnn(-c2ccccc2)c1-n1cccc1)NCc1cccc(Cl)c1 returned Sm TGR inh 4%.
For COc1ccc2nc(N3C(=O)C(O)=C(C(=O)c4ccco4)C3c3ccccc3OC)sc2c1 (stereo not drawn) the results were Sm TGR inh -21% and SARS PLP yeast -4%.
Oc1ccc(Br)cc1CNc1cccc2cccnc12 was read as Sm TGR inh -5% and SARS PLP yeast -26%.
`COc1ccc(C(=O)CN2CCN(c3ccc(Cl)cc3)CC2)cc1OC` gave Sm TGR inh 35µM* and SARS PLP yeast -2%.
Clc1ccc(-c2nnnn2-c2ccc(Cl)cc2)cc1 was read as Sm TGR inh 7% and SARS PLP yeast -2%.
For CC(C)Sc1nnc(-c2ccc(S(=O)(=O)N3CCOCC3)cc2)n1C the results were Sm TGR inh 50µM* and SARS PLP yeast 0%.
Screening O=C(NCCSCc1c(F)cccc1Cl)C1CCN(S(=O)(=O)Cc2ccccc2)CC1 returned Sm TGR inh -6%.
For COc1cc(NC(=O)CCCN2C(=O)CCn3nc(-c4cn(C)c5ccccc45)cc32)cc(OC)c1 the results were Sm TGR inh 0%.
For O=C(N/N=C/c1cc(Cl)cc([N+](=O)[O-])c1O)c1ccccc1NS(=O)(=O)c1cccs1 the results were Sm TGR inh -20% and SARS PLP yeast 4%.
`CCc1ccc(NC(=O)C2CCC(CNS(=O)(=O)c3ccc4c(c3)C(C)(C)C(=O)N4C)CC2)cc1` (stereo not drawn) gave Sm TGR inh -1%.
`COC(=O)C1=C(C)N(Cc2ccc(C)cc2)C(=O)/C1=C\c1ccc(O)c(OC)c1` gave Sm TGR inh inconclusive and SARS PLP yeast 3%.
`CC1CCN(C(=O)c2ccc(S(=O)(=O)Cc3ccccc3F)c([N+](=O)[O-])c2)CC1` gave Sm TGR inh -25% and SARS PLP yeast 12%.
Screening CCOc1ccc(NC(=S)NC(=O)Cc2ccccc2)cc1 returned Sm TGR inh inconclusive and SARS PLP yeast 15%.
`CCC(=O)N1CCc2cc(S(=O)(=O)CCC(=O)Nc3ccc(Cl)c(C(F)(F)F)c3)ccc21` gave Sm TGR inh -3%.
For CC(C)CCNc1nc(-c2ccco2)c2c(c1C#N)CCCC2 the results were Sm TGR inh 40µM* and SARS PLP yeast -8%.
For Cc1ccc(N2CSC3=C(C#N)C(c4cccs4)CC(=O)N3C2)cc1 (stereo not drawn) the results were Sm TGR inh -22% and SARS PLP yeast 4%.
Screening CCS(=O)(=O)C1=NN2C(=N)/C(=C\c3ccc(OC(=O)c4ccco4)cc3)C(=O)N=C2S1 returned Sm TGR inh 35µM* and SARS PLP yeast inconclusive.
For COc1cccc(C(=O)N(Cc2sccc2C)C2CCS(=O)(=O)C2)c1 (stereo not drawn) the results were Sm TGR inh 4%.
For Cn1c(SCC(=O)NNC(=O)c2ccccc2O)nnc1-c1ccccc1 the results were Sm TGR inh 6% and SARS PLP yeast inconclusive.
Cc1ccc(-c2nc3ncccc3o2)cc1NC(=O)c1ccc(-c2ccc(Cl)cc2)o1 was read as Sm TGR inh -11%.
For CNC(=O)c1cc2c(n(-c3ccc(C)cc3)c1=O)CC(C)(C)CC2=O the results were Sm TGR inh 1%.
For Cc1ccc(C2/C(=C(\O)c3ccc4c(c3)OCCO4)C(=O)C(=O)N2Cc2cccnc2)cc1 (stereo not drawn) the results were Sm TGR inh 1% and SARS PLP yeast 1%.
Screening CCOc1ccc(-n2c(N)c(C(=O)NCc3ccco3)c3nc4ccccc4nc32)cc1 returned Sm TGR inh 50µM* and SARS PLP yeast -2%.
Screening N#CC1=C(Nc2ccccc2Cl)SC(c2ccccc2O)NC1=O (stereo not drawn) returned Sm TGR inh -6% and SARS PLP yeast -1%.
Fc1ccc(N2CCN(c3nc4ccccc4c4nc(-c5cccnc5)nn34)CC2)cc1 was read as Sm TGR inh 53%.
`O=C1/C(=C/N(C(=O)c2ccco2)c2ccc(Cl)cc2)Sc2ccccc21` gave Sm TGR inh 40µM* and SARS PLP yeast -12%.
Cc1cc(Cl)n2c(nc3cc(F)c(F)cc32)c1C#N was read as Sm TGR inh 1.1µM* and SARS PLP yeast -18%.
For Cc1c(-c2ccccc2)nc(-c2ccccc2)[nH]c1=O the results were Sm TGR inh -1% and SARS PLP yeast 5%.
`Cc1ccccc1C(=O)NCc1ccc2c(c1)CCN2C(=O)c1ccccc1` gave Sm TGR inh -2%.
Screening Cc1cc(C)c(S(=O)(=O)N/N=C/c2ccc([N+](=O)[O-])o2)c(C)c1 returned Sm TGR inh 7.1µM* and SARS PLP yeast -6%.
CCc1ccc(-c2nc(CS(=O)CC(=O)NCCCN3CCOCC3)c(C)o2)cc1 (stereo not drawn) was read as Sm TGR inh 35µM* and SARS PLP yeast -2%.
CN1N=C2c3ccccc3CCC2C1c1ccc(F)cc1 (stereo not drawn) was read as Sm TGR inh 2% and SARS PLP yeast -2%.
Screening CCSc1nnc(NC(=O)/C=C/c2ccco2)s1 returned Sm TGR inh 22µM* and SARS PLP yeast 1%.
COc1ccc(CN(C(=O)Nc2cccc(Cl)c2)c2ccccn2)cc1OC was read as Sm TGR inh 3%.
`COc1cc(OC)c(OC)cc1CN1CCN(c2ccc(F)cc2)CC1` gave Sm TGR inh 3% and SARS PLP yeast -1%.
Screening c1ccc(-c2nc(-c3ccco3)cs2)nc1 returned Sm TGR inh 22µM* and SARS PLP yeast 11%.
For Cc1ccc(C)c(NC(=O)C(CC(C)C)N2Cc3ccccc3C2=O)c1 (stereo not drawn) the results were Sm TGR inh 18%.
For Cc1cccc(-c2nc(SCC(=O)N3CCc4ccccc43)c3c(=O)n(C)c(=O)n(C)c3n2)c1 the results were Sm TGR inh 1%.
Screening O=C(/C=C/c1ccccc1)NC(=S)Nc1ccccc1 returned Sm TGR inh inconclusive and SARS PLP yeast 8%.
O=C(O)c1cccc(Cn2c(Cl)c(/C=N/NC(=O)c3cccc(O)c3)sc2=O)c1 was read as Sm TGR inh 9% and SARS PLP yeast 0%.
For CCOc1ccc(NC(=O)CCc2nnc3n(C)c(=O)c4sccc4n23)cc1 the results were Sm TGR inh -7%.
For CC(=O)c1cccc(NC(=S)NC(=O)c2cccc(C)c2)c1 the results were Sm TGR inh 28µM* and SARS PLP yeast -11%.
Screening Cc1c(S(=O)(=O)c2ccccn2)c(N)n(Cc2ccccc2)c1C returned Sm TGR inh 2µM* and SARS PLP yeast -1%.
Screening COc1ccc(CCC(=O)NC2CC(=O)N(c3ccc(C)c(C)c3)C2)cc1 (stereo not drawn) returned Sm TGR inh 0%.
COC(=O)c1cc(NC(=O)c2c(-c3ccccc3)noc2C)ccc1N1CCOCC1 was read as Sm TGR inh -3% and SARS PLP yeast 2%.
`Cn1cnc(C(=O)N2CCN(c3ccccc3)CC2)c1C(=O)N1CCN(c2ccccc2)CC1` gave Sm TGR inh 20µM* and SARS PLP yeast 4%.
